# Measured values published in PubChem BioAssay (NCATS).
# Values without a mark were called inactive. Results filed as inconclusive are left out. A call without a number means that no potency is given here. Active and inactive are the calls of the source. Unless noted, calls follow the shape of the dose curve; as a rule, active = well fitted curve in the direction sought with a large enough effect; inconclusive = small, poorly fitted or top-dose-only effect, or another doubt; inactive = no such curve, though single readings can be large; an effect the other way counts as inactive or inconclusive.
# Assays:
# [1] = biological target: ATP-dependent 6-phosphofructokinase (Trypanosoma brucei brucei) (UniProt O15648); assay: qHTS Assay to Find Inhibitors of T. brucei phosphofructokinase: hit validation (AID 492961)
# How it was run: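 Luminescence from ADP-Glo reports ADP generated as T. brucei PFK (1.25 nM) phosphorylates 0.5 mM fructose-6-phosphate using 0.1 mM ATP. Reactions ran 45 min at room temperature, pH 8.0.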
# [2] = biological target: Thyroid hormone receptor beta (Homo sapiens) (UniProt P10828); assay: qHTS assay for small molecule agonists of thyroid hormone receptor beta signaling (AID 588545; calls by dose curve)
# How it was run: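 Compounds were tested as agonists in TR-UAS-bla-GripTite HEK 293 cells. After 18 hrs at 37 C, CCF4 substrate was added and fluorescence read after 2 hrs at room temperature.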
# [3] = S16 Schwann cell PMP22 intronic element firefly luciferase assay (AID 624032); also: nearly all actives have a fitted effect of over 30% in size; also: potency is read from the fitted curve at half-maximal effect
# How it was run: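 Rat S16 Schwann cells stably carrying firefly luciferase driven by a PMP22 intronic element, in 10% FBS, treated 24 h at 37 C. ONE-Glo luminescence normalized to PTC124 control and DMSO (0%); curves classed by r2, magnitude and activity.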
# [4] = biological target: Peroxisome proliferator-activated receptor alpha (Homo sapiens) (UniProt Q07869); assay: qHTS assay for small molecule agonists of the peroxisome proliferator-activated receptor alpha (PPARalpha) signaling pathway (AID 651778); details: PathHunter PPARalpha complementation, chemiluminescence, 6 h; max response: hits give high values
# How it was run: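 Enzyme-fragment complementation assay in which ligand-bound PPARalpha translocates and forms an active enzyme that generates chemiluminescence. Cells were plated overnight, exposed to compound for 6 hr at 37 C, and then given detection reagent for 60 min at room temperature.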
# 3D7 = assay: qHTS profiling for inhibitors of Plasmodium falciparum proliferation (AID 504749); also: nearly all actives have a fitted effect of over 60% in size; also: potency is read from the fitted curve at half-maximal effect; details: P. falciparum in erythrocytes, SYBR Green DNA, 72 h; series mostly up to 28.7 µM
# How it was run: (§1)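 Each compound contacts P. falciparum-infected red blood cells for 72 h at 37 C; lysis buffer (Tris, EDTA, saponin, Triton X, SYBR Green I) is added and fluorescence measured next morning; values normalized to controls.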
# ATS189 = assay: as above; details: P. falciparum in erythrocytes, SYBR Green DNA, 72 h; series mostly up to 28.7 µM
# How it was run: as §1
# CP185 = assay: as above; details: P. falciparum in erythrocytes, SYBR Green DNA, 72 h; series mostly up to 28.7 µM
# How it was run: as §1
# CP211 = assay: as above; details: P. falciparum in erythrocytes, SYBR Green DNA, 72 h; series mostly up to 28.7 µM
# How it was run: as §1
# CP250 = assay: as above; details: P. falciparum in erythrocytes, SYBR Green DNA, 72 h; series mostly up to 28.7 µM
# How it was run: as §1
# CP252 = assay: as above; details: P. falciparum in erythrocytes, SYBR Green DNA, 72 h; series mostly up to 28.7 µM
# How it was run: as §1
# CP286 = assay: as above; details: P. falciparum in erythrocytes, SYBR Green DNA, 72 h; series mostly up to 28.7 µM
# How it was run: as §1
# CP291 = assay: as above; details: P. falciparum in erythrocytes, SYBR Green DNA, 72 h; series mostly up to 28.7 µM
# How it was run: as §1
# CP305 = assay: as above; details: P. falciparum in erythrocytes, SYBR Green DNA, 72 h; series mostly up to 28.7 µM
# How it was run: as §1
# CP315 = assay: as above; details: P. falciparum in erythrocytes, SYBR Green DNA, 72 h; series mostly up to 28.7 µM
# How it was run: as §1
# CP329 = assay: as above; details: P. falciparum in erythrocytes, SYBR Green DNA, 72 h; series mostly up to 28.7 µM
# How it was run: as §1
# Dd2 = assay: as above; details: P. falciparum in erythrocytes, SYBR Green DNA, 72 h; series mostly up to 28.7 µM
# How it was run: as §1
# [5] = Confirmation and Secondary Assay for Modulators of Hemoglobin Beta Chain Splicing at IVS2 654 locus (AID 910);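 also: HeLa cells stably carrying EGFP split by mutant beta-globin IVS2-654 intron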
# How it was run: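 HeLa cells stably expressing EGFP interrupted by β-globin IVS2-654 intron, seeded overnight in Opti-MEM/2% FCS, then treated 2 days at 37 °C. Restored splicing read as total peak GFP intensity per well by laser scanning cytometry (488 nm excitation, 500–520 nm emission); 500 nM antisense PNA as control.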
# [6] = Confirmation and Secondary Assay for Modulators of Hemoglobin Beta Chain Splicing at IVS2 705 locus (AID 930);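 also: HeLa cells stably expressing the EGFP-705 splicing reporter; GFP fluorescence per well restored by corrected splicing of the IVS2-705 intron in EGFP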
# How it was run: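 HeLa IVS2-705 EGFP reporter cells, 500/well, compound 2 d at 37C; correct splicing yields fluorescent EGFP. Control: 500 nM antisense PNA. Read-out: total peak GFP intensity.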
# CP191 = assay: qHTS profiling for inhibitors of Plasmodium falciparum proliferation (AID 504749); also: nearly all actives have a fitted effect of over 60% in size; also: potency is read from the fitted curve at half-maximal effect; details: P. falciparum in erythrocytes, SYBR Green DNA, 72 h; series mostly up to 28.7 µM
# How it was run: as §1
# TAB113 = assay: as above; details: P. falciparum in erythrocytes, SYBR Green DNA, 72 h; series mostly up to 28.7 µM
# How it was run: as §1
# Sequence of ATP-dependent 6-phosphofructokinase (Trypanosoma brucei brucei) (O15648 whole entry, looked up): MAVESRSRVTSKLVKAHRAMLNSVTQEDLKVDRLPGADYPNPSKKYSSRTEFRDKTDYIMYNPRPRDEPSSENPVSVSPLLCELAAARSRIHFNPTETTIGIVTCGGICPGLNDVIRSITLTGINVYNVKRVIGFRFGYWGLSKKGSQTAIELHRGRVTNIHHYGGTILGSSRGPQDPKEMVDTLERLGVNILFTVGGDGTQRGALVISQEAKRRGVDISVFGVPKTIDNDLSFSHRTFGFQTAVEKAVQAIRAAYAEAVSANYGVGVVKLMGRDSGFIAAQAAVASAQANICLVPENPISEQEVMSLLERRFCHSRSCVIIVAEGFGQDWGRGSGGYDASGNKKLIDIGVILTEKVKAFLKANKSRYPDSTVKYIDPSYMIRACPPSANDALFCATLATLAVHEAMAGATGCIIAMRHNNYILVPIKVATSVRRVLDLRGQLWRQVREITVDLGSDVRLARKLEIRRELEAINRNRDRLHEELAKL
# Sequence of Thyroid hormone receptor beta (Homo sapiens) (P10828 whole entry, looked up): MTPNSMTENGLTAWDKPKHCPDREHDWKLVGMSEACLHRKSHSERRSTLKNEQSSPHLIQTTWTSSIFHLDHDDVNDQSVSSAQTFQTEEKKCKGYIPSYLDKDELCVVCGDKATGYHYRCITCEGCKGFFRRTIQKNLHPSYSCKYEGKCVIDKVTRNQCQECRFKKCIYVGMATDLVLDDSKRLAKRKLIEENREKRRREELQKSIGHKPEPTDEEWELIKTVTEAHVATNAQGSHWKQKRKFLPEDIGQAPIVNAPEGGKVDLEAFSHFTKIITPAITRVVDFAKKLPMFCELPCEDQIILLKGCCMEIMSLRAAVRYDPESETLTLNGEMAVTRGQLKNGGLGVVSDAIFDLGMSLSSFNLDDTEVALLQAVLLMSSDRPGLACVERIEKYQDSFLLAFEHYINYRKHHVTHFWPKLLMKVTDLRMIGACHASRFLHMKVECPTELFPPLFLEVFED
# Sequence of Peroxisome proliferator-activated receptor alpha (Homo sapiens) (Q07869 whole entry, looked up, the tested form may be a part): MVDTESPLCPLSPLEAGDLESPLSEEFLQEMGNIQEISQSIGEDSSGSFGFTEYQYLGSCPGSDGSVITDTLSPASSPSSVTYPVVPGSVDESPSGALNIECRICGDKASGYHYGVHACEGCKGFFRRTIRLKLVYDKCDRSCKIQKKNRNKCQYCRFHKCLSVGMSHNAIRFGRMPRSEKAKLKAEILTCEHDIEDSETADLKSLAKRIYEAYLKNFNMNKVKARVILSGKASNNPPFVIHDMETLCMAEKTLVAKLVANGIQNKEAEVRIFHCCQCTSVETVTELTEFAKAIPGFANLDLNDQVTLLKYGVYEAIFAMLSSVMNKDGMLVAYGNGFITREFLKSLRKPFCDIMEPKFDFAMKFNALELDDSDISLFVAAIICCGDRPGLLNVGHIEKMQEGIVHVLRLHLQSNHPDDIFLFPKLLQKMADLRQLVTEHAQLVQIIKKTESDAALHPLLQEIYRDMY
SMILES,outcome [1],Potency [2],Potency [3],max response [4] [%],Potency (3D7),Potency (ATS189),Potency (CP185),Potency (CP211),Potency (CP250),Potency (CP252),Potency (CP286),Potency (CP291),Potency (CP305),Potency (CP315),Potency (CP329),Potency (Dd2),Potency [5],outcome [6],Potency (CP191),Potency (TAB113)
CC(C)=CC1C(C(=O)OCc2coc(Cc3ccccc3)c2)C1(C)C (configuration not stated),inactive,inactive,inactive,-0.283,inactive,inactive,inactive,inactive,inactive,inactive,inactive,inactive,inactive,inactive,inactive,inactive,,,,
C=C1CC2C(CC[C@]3(C)C(=O)CCC23)[C@]2(C)C=CC(=O)C=C12 (some centres not stated),inactive,,11.4 µM (active),,inactive,inactive,inactive,inactive,inactive,inactive,inactive,inactive,inactive,inactive,inactive,inactive,inactive,inactive,inactive,inactive
CCC/C=C/C=C/C(=O)OC1/C(=C/C(=O)OC)CC2CC(C(C)O)OC(=O)CC(O)CC3CC(OC(C)=O)C(C)(C)C(O)(CC4C/C(=C/C(=O)OC)CC(/C=C\C(C)(C)C1(O)O2)O4)O3 (configuration not stated),inactive,,inactive,,2.82 µM (active),0.891 µM (active),1 µM (active),,1 µM (active),1.26 µM (active),2.24 µM (active),2.69 µM (active),1.9 µM (active),,1.9 µM (active),2.24 µM (active),,,1.12 µM (active),1.78 µM (active)
NC(Cc1ccc(Oc2cc(I)c(O)c(I)c2)c(I)c1)C(=O)O (configuration not stated),,,inactive,,inactive,inactive,inactive,inactive,inactive,inactive,inactive,inactive,inactive,inactive,inactive,inactive,,,inactive,inactive
CCN(CC)C(=O)N[C@@H]1C=C2c3cccc4[nH]cc(c34)C[C@H]2N(C)C1,inactive,,inactive,,,,,,,,,,,inactive,,14.1 µM (active),,,,7.94 µM (active)
CC(CO)NC(=O)C1C=C2c3cccc4[nH]cc(c34)CC2N(C)C1 (configuration not stated),,,inactive,,inactive,inactive,inactive,inactive,inactive,inactive,inactive,inactive,inactive,inactive,inactive,inactive,,,inactive,inactive
CN(C)C1C(=O)C(C(N)=O)C(=O)C2(O)C(=O)C3C(=O)c4c(O)cccc4C(C)(O)C3C(O)C12 (configuration not stated),inactive,,inactive,,,inactive,inactive,inactive,inactive,inactive,,,inactive,,inactive,3.55 µM (active),,,inactive,inactive
CC(=O)Oc1ccc2c3c1OC1[C@@H](OC(C)=O)C=C[C@H]4[C@H](C2)N(C)CC[C@]314 (some centres not stated),inactive,,inactive,,inactive,inactive,inactive,inactive,inactive,inactive,inactive,inactive,inactive,inactive,inactive,inactive,,,inactive,inactive
CCC(=O)OC1(c2ccccc2)CCN(C)CC1C (configuration not stated),,,inactive,,inactive,,,inactive,,,12.6 µM (active),,,inactive,,5.62 µM (active),,,inactive,
CC(=O)O[C@H]1C[C@H](O[C@H]2[C@@H](O)CC(O[C@H]3[C@@H](O)C[C@H](O[C@H]4CC[C@@]5(C)[C@H](CC[C@@H]6[C@@H]5CC[C@]5(C)[C@@H](C7=CC(=O)OC7)CC[C@]65O)C4)O[C@@H]3C)O[C@@H]2C)O[C@H](C)[C@H]1O[C@@H]1O[C@H](CO)[C@@H](O)[C@H](O)[C@H]1O (some centres not stated),inactive,,,,,inactive,inactive,inactive,inactive,inactive,inactive,inactive,inactive,inactive,inactive,inactive,,,,inactive
O=C1CC2OCC=C3CN4CCC56c7ccccc7N1C5[C@H]2[C@H]3C[C@H]46 (some centres not stated) (tested in a mixture with another compound),inactive,,inactive,,,inactive,inactive,inactive,inactive,inactive,,inactive,,inactive,inactive,,,,inactive,inactive
C[C@]12CCC3C(CCC4=C(Cl)C(=O)CC[C@@]43C)C1CCC2O (some centres not stated),inactive,,,,inactive,inactive,inactive,inactive,inactive,inactive,inactive,inactive,inactive,inactive,inactive,inactive,,,inactive,inactive
CN(C)[C@@H](Cc1ccccc1)c1ccccc1,inactive,,inactive,,inactive,inactive,inactive,inactive,inactive,inactive,inactive,inactive,inactive,inactive,inactive,10 µM (active),,,inactive,inactive
CC(C)CCC(=O)OC1CCC2C3CCC4=CC(=O)CC[C@]4(C)C3CC[C@]12C (some centres not stated),,,,,,8.91 µM (active),10 µM (active),inactive,10 µM (active),,4.47 µM (active),,inactive,inactive,inactive,,,,6.31 µM (active),7.08 µM (active)
CC1CC[C@@]2(NC1)OC1CC3C4CC[C@@H]5CC(O)CC[C@@]5(C)C4CC[C@]3(C)C1C2C (some centres not stated),inactive,,inactive,,inactive,inactive,inactive,inactive,inactive,inactive,inactive,inactive,inactive,inactive,inactive,,inactive,inactive,inactive,inactive
O=C1CC2OCC=C3CN4CC[C@]56c7ccccc7N1C5C2[C@H]3C[C@H]46 (some centres not stated),inactive,,inactive,,inactive,,,,,,,,,,,11.2 µM (active),,,inactive,
CC(=O)[C@H]1CC[C@H]2C3CC[C@H]4C[C@H](O)CC[C@]4(C)C3CC[C@]12C (some centres not stated),inactive,,inactive,,inactive,inactive,inactive,inactive,inactive,inactive,inactive,inactive,inactive,inactive,inactive,inactive,,,inactive,inactive
COC(=O)C1C(OC(=O)c2ccccc2)CC2CCC1N2C (configuration not stated),,,inactive,,inactive,inactive,inactive,inactive,inactive,inactive,inactive,inactive,inactive,inactive,inactive,inactive,,,inactive,inactive
